For 40 molecules, outcome results are on record in PubChem BioAssay AID2625 (National Center for Advancing Translational Sciences (NCATS), 2010).

Molecules are shown by their SMILES. Inconclusive results are not listed. The source made the active and inactive calls. The call rests on the fitted dose curve; in most records, active means well fitted curve in the direction sought with a large enough effect; inconclusive means small, poorly fitted or top-dose-only effect, or effect the other way, or another doubt; inactive means no such curve, though single readings can be large or run the other way.

Pyruvate kinase PKLR (Homo sapiens), sequence (P30613 whole entry, looked up): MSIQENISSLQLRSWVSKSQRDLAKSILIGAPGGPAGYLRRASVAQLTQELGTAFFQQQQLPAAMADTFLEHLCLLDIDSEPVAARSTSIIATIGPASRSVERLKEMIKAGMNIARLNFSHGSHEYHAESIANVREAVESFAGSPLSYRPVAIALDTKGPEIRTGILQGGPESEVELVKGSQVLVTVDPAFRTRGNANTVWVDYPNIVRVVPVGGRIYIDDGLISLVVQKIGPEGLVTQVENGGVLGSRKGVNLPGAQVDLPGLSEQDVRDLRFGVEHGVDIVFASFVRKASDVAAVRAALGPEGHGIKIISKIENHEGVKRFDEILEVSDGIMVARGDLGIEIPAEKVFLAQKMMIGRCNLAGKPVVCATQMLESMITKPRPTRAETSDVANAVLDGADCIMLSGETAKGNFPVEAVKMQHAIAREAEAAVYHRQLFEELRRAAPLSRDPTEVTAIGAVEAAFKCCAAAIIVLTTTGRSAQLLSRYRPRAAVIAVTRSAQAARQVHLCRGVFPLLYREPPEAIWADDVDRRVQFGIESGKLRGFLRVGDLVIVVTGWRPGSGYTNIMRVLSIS

The test has as its target Pyruvate kinase PKLR (Homo sapiens) (UniProt P30613). Kind of test: Secondary LDH Assay for Activators of Human Liver Pyruvate Kinase: for Probe SAR. The conditions noted are these: purified hPK-L, LDH-coupled NADH fluorescence kinetic; series mostly up to 58.2 µM. An excerpt: NIH Chemical Genomics Center [NCGC]
Matthew G. Vander Heiden, M.D., Ph.D. [Harvard Medical School, 77 Avenue Louis Pasteur, Boston, MA 02115]
Human pyruvate kinase liver (hPK-L)enzyme was supplied as a highly purified (>95% pure) preparation from Harvard Medical School and a secondary assay was used to evaluate compounds. This assay couples the formation of pyruvate from hPK-R using lactate dehydrogenase (LDH) and NADH. The depletion of NADH is followed in a fluorescent-based kinetic assay that follows the formation of pyruvate to lactate, as catalyzed LDH. Pyruvate kinase substrates, PEP and ADP, were present in the assay at 0.1 mM and 4 mM respectively. In this kinetic assay initial rates were determined by following the fluorescence of NADH depletion.
NCGC Assay Protocol Summary:
Three uL of substrate mix (final concentration, 50 mM Tris-Cl pH 8.0, 200 mM KCl, 15 mM MgCl2, 0.1 mM PEP, 4.0 mM ADP, and 0.2 mM NADH) was dispensed into black-solid 1536 well plates. 23 nL of compounds were delivered by a pin tool and 1 uL of enzyme mix (final concentrations, 10 nM hPK-L and 1 uM of LDH) was added. Plates were immediately placed in ViewLux (Perkin Elmer) and NADH fluorescence was determined at 30 second exposure intervals for between 3 and 6 minutes. Data were normalized to the uninhibited and EC100 activation using known activators such as fructose-bis-phosphate.
As to `N#Cc1cccc(NS(=O)(=O)c2ccc3c(c2)CCC(=O)N3)c1`, the call was inactive.
In the case of `Cc1ccc(N[S+](=O)([O-])c2cc3c(cc2CCc2ccccc2)NC(=O)CO3)cc1C`, the result was inactive.
Regarding `O=C1CCc2cc(S(=O)(=O)Nc3ccc4c(c3)CCC4)ccc2N1`, the call was inactive.
The same measure for `Cc1ccc(NS(=O)(=O)c2ccc3c(c2)CCC(=O)N3)cc1Cl`: “inactive”; for `COc1ccc(Nc2c(-c3ccc(C)o3)nc3ccccn23)cc1`: “inactive”.
The same measure for `Cc1ccc(-c2nc3ccc(Cl)cn3c2Nc2ccccc2)o1`: “inactive”.
On to `O=C1c2ccccc2C(=O)N1c1ccccn1`, for which the outcome was inactive.
Regarding `Cc1ccc(NS(=O)(=O)c2ccc3c(c2)CC(=O)N3)cc1C`, the outcome was inactive.
With `Cc1ccc(NS(=O)(=O)c2ccc3c(c2)N(C)C(=O)CO3)cc1C` the entry was “inactive”; with `Cc1ccccc1Nc1c(-c2ccc(Cl)s2)nc2ccccn12`, “inactive”.
Regarding `O=C1NS(=O)(=O)c2ccccc21`, the call was inactive.
The same measure for `Cc1ccc(NS(=O)(=O)c2ccc3ccccc3c2)cc1C`: “inactive”.
With `COc1ccccc1OC1=NS(=O)(=O)c2ccccc21` the entry was “inactive”; with `CCCCN1C(=O)c2ccccc2C1=O`, “inactive”.
As to `Cc1ccc(NS(=O)(=O)c2cc3c(cc2/C=C/c2ccccc2)NC(=O)CO3)cc1C`, the result was inactive.
With `O=C1c2ccccc2C(=O)N1c1cccc(Cl)c1` the entry was “inactive”.
With `Cc1cccc(NS(=O)(=O)c2ccc3c(c2)CCC(=O)N3)c1` the entry was “inactive”; with `O=C1c2ccccc2C(=O)N1c1ccccc1O`, “inactive”; with `Cc1ccc(NS(=O)(=O)c2ccc3c(c2)CCCC(=O)N3)cc1C`, “inactive”.
On to `Cc1ccc(NS(=O)(=O)c2cc3c(cc2Cl)CCC(=O)N3)cc1Cl`, for which the molecule was classed as inactive.
In the case of `Cc1ccc(NS(=O)(=O)c2ccc3c(c2)n(C)c(=O)n3C)cc1C`, the outcome was inactive.
Regarding `Cc1ccccc1OC1=NS(=O)(=O)c2ccccc21`, the call was inactive.
With `Cc1nc(-c2ccc(S(=O)(=O)Nc3ccc(C)c(C)c3)s2)cs1` the entry was “inactive”.
Consider `Cc1ccc(OC2=NS(=O)(=O)c3ccccc32)cc1`, for which the outcome was inactive.
The same measure for `CN(C)c1cccc(S(=O)(=O)N2CCCN(S(=O)(=O)c3ccc4c(c3)OCCO4)CC2)c1`: “inactive”; for `O=S1(=O)N=C(Oc2cccc(Cl)c2)c2ccccc21`: “inactive”.
The same measure for `O=C1c2ccccc2C(=O)N1Cc1ccccc1`: “inactive”; for `COc1cccc(NS(=O)(=O)c2ccc3c(c2)CCC(=O)N3)c1`: “inactive”.
`O=C1c2ccccc2C(=O)N1c1cccc2cnccc12`: the outcome was inactive.
On to `O=C1c2ccccc2C(=O)N1c1cc(=O)c2ccccc2[nH]1`, for which the call was inactive.
With `Cc1ccc(NS(=O)(=O)c2ccc3c(ccn3C)c2)cc1C` the entry was “inactive”; with `O=C1CCc2cc(S(=O)(=O)Nc3cccc(Cl)c3)ccc2N1`, “inactive”; with `O=C1CCc2cc(S(=O)(=O)Nc3ccc4c(c3)OCCO4)ccc2N1`, “inactive”.
Regarding `COc1ccccc1N1C(=O)c2ccccc2C1=O`, the molecule was called inactive.
With `O=C1c2ccccc2C(=O)N1c1noc2ccccc12` the entry was “inactive”.
For `O=C1c2ccccc2C(=O)N1c1ccncc1`, the outcome was inactive.
The same measure for `O=C1c2ccccc2C(=O)N1Cc1ccccn1`: “inactive”; for `CC(=O)Nc1ccc(S(=O)(=O)Nc2ccc(C)c(C)c2)cc1`: “inactive”.
As for `Cc1ccc(Cl)cc1NS(=O)(=O)c1cc2c(cc1Cl)CCC(=O)N2`, the molecule was called inactive.
The same measure for `Cc1cccc(OC2=NS(=O)(=O)c3ccccc32)c1`: “inactive”.
